Columns and labels:
Conditions in all cases: concentration: 1 μM, replicates: in singlicate; n = 1
[1] = tested on: LYN
[2] = tested on: T1, LZK
T1 construct: gene MAP3K13

[3] = tested on: MAK
[4] = tested on: MAP3K15
[5] = tested on: MAP3K1
[6] = tested on: MAP3K2
[7] = tested on: MAP3K3
[8] = tested on: MAP3K4
[9] = tested on: MAP4K2
[10] = tested on: MAP4K3
[11] = tested on: MAP4K4
[12] = tested on: MAP4K5
[13] = tested on: MAPKAPK2
[14] = tested on: MAPKAPK5
[15] = tested on: MARK1
[16] = tested on: MARK2
[17] = tested on: MARK3
[18] = tested on: MARK4
[19] = tested on: MAST1
[20] = tested on: T2, MEK1
T2 construct: gene MAP2K1
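Further: KINOMEscan kinase panel screen.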

Row | SMILES | %Inh [1] [%] | %Inh [2] [%] | %Inh [3] [%] | %Inh [4] [%] | %Inh [5] [%] | %Inh [6] [%] | %Inh [7] [%] | %Inh [8] [%] | %Inh [9] [%] | %Inh [10] [%] | %Inh [11] [%] | %Inh [12] [%] | %Inh [13] [%] | %Inh [14] [%] | %Inh [15] [%] | %Inh [16] [%] | %Inh [17] [%] | %Inh [18] [%] | %Inh [19] [%] | %Inh [20] [%]
1 | Cn1cncc1-c1ccc2ncnc(Nc3ccc(OCc4ccccc4)cc3)c2c1 [GW320571] | 2 | 0 | 15 | 0 | 18 | 10 | 0 | 19 | 0 | 16 | 25 | 21 | 21 | 0 | 0 | 0 | 0 | 2 | 0 | 11
2 | CC(=O)Nc1nc2cnc(Nc3cc(NC(=O)c4cccc(CCC#N)c4)ccc3C)nc2s1 | 25 | 24 | 0 | 8 | 0 | 0 | 20 | 0 | 0 | 0 | 0 | 0 | 11 | 3 | 14 | 0 | 0 | 12 | 0 | 0
3 | Cc1cc(-c2ccc3c(c2)CC[C@@H](N[C@@H](C)c2ccccc2)C3)cnc1N.Cl [GW412617] | 0 | 7 | 15 | 0 | 17 | 20 | 0 | 0 | 97.4 | 36 | 17 | 41 | 13 | 0 | 4 | 10 | 32 | 14 | 0 | 0
4 | C[C@@H]1CCCCN1c1cc(-c2ccc3c(N)n[nH]c3c2)nc(N)n1 [GSK2258759] | 0 | 0 | 22 | 0 | 0 | 0 | 0 | 0 | 0 | 1 | 0 | 0 | 4 | 0 | 0 | 0 | 0 | 0 | 0 | 27
5 | O=C(Nc1ccccc1)Nc1cccc(Oc2ccc3nccn3n2)c1 | 0 | 0 | 27 | 0 | 0 | 0 | 0 | 4 | 0 | 9 | 0 | 0 | 0 | 0 | 2 | 39 | 0 | 9 | 0 | 0
6 | Cn1ccc2ncnc(Oc3ccc(NC(=O)Nc4ccccc4)cc3)c21 | 6 | 9 | 6 | 0 | 0 | 0 | 11 | 10 | 0 | 18 | 0 | 0 | 0 | 0 | 11 | 0 | 50 | 10 | 18 | 0
7 | COc1ccc(C2=C(Nc3cccc(C(=O)O)c3)C(=O)NC2=O)cc1 [SB-390765] | 21 | 52 | 36 | 15 | 18 | 12 | 7 | 9 | 32 | 2 | 0 | 0 | 0 | 20 | 3 | 8 | 0 | 0 | 30 | 13
8 | O=c1cc(N2CCOCC2)nc2n(Cc3cccc(Cl)c3Cl)ccn12 [GSK2286295] | 97.8 | 0 | 78 | 0 | 6 | 0 | 0 | 25 | 0 | 0 | 4 | 0 | 5 | 0 | 0 | 0 | 0 | 0 | 0 | 0
9 | O=S(=O)(c1ccc(-c2ccnc3[nH]ccc23)cc1)N1CCCC1 [GSK846226] | 0 | 0 | 24 | 0 | 14 | 7 | 0 | 0 | 0 | 0 | 0 | 0 | 0 | 0 | 0 | 8 | 0 | 0 | 0 | 24
10 | COc1ccc2nc(-c3cccc(C)n3)nc(Nc3ccncc3)c2c1 [GSK204919] | 0 | 0 | 25 | 0 | 22 | 0 | 0 | 9 | 0 | 12 | 0 | 0 | 17 | 0 | 0 | 0 | 0 | 0 | 0 | 0

From publication PMC5540273 (PLoS ONE, 2017)
